According to PubChem BioAssay:
The source made the active and inactive calls.

Experiment: E. coli DRC41 culture turbidity changes, primary screen, E. coli filamentation inducer project, strain DRC41, OD650, 48 h (AID 1152);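 further: E. coli MC1000 strain DRC41 lacking acrAB efflux pump and sulA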
Details: E. coli DRC41 (acrAB sulA), higher = more signal, called active from +8 up or from −8 down

z-score, inactive:
COc1cc2c(cc1OC)CN(C(=O)[C@H]1[C@@H]3C(=O)O[C@@H](c4ccccc4)[C@@H](c4ccccc4)N3[C@@H](c3ccc(O)cc3)[C@]13C(=O)Nc1ccc(C#CC4=CCCCC4)cc13)CC2 1.21
Cc1ccc(S[C@]2(C(=O)NCC(C)C)CC(=O)N(Cc3cc(C(F)(F)F)cc(C(F)(F)F)c3)[C@@H]2c2ccc(CO)cc2I)cc1 -0.336
CCCC[C@@H]1C[C@H]1[C@@H](NC(=O)c1ccco1)c1ccc(C(=O)OC)cc1 -2.59
O=C1O[C@H](c2ccccc2)[C@H](c2ccccc2)N2[C@H]1[C@@H](C(=O)O)[C@]1(C(=O)Nc3ccc(C#CC4=CCCCC4)cc31)[C@H]2c1ccccc1OCCO -0.611
CC(=O)N1Cc2ccccc2C[C@@]2(COC(c3ccc(OCCCO)cc3)=N2)C1=O 2.48
